Bioassay records: PubChem, National Center for Advancing Translational Sciences (NCATS)
ATXN2 expr inh: ATXN2 expression inhibition. HEK-293 ATXN2-luciferase reporter, luminescence, 24 h. Potency, µM (top dose mostly 57 µM), inactives show at the top dose activity change, negative = inhibition, most hits filed as inhibitors. actives 0.72% (n = 360,000); note: % is set by controls: 0 for no effect and ±100 for the full control effect; nearly all actives have a fitted effect of over 55% in size
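ATXN2-luciferase reporter cells (luciferase flanked by upstream and downstream ATXN2 gene portions) were treated 24 h at 37 °C with compounds at up to 57 uM. SteadyGlo luminescence gave expression; GF-AFC fluorescence gave viability.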
KB-3-1 cytotox: KB-3-1 parental cell cytotoxicity | KB-3-1 viability, CellTiter-Glo ATP luminescence, 72 h | Potency, µM (series often up to 46.1 µM), usual class: cytotoxic | actives 1.4% (n = 400,000) | AID 1347075; note: % is set by controls: 0 for no effect and ±100 for the full control effect; nearly all actives have a fitted effect of over 60% in size
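Cells are dispensed, compounds pinned in, plates held at 37 °C for 72 h, then CellTiter-Glo is added and luminescence read after 10 minutes. Cell line: parental KB-3-1 in phenol-red-free DMEM, 10% FBS.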
S2 tox: reduces viability in counter-screen for ATXN expression inhibitors. S2 cells (HEK-293 line with an ATXN2-luciferase reporter) viability, CellTiter-Fluor protease fluorescence, 24 h. Potency, µM (highest dose often 56.7 µM), hits mostly cytotoxic. actives 0.49% (n = 400,000). AID 651635; note: nearly all actives have a fitted effect of over 40% in size
KB-V1 MDR tox: kills drug-selected multidrug resistant KB-V1 cells | actives 3.4% (n = 400,000) | Potency, µM (titrated, usually from 46.1 µM), most hits filed as cytotoxic | KB-V1 MDR cells viability, CellTiter-Glo, 72 h; note: % is set by controls: 0 for no effect and ±100 for the full control effect; nearly all actives have a fitted effect of over 60% in size
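Potencies derive from concentration-effect curves fitted to normalized luminescence (CellTiter-Glo) of KB-V1 cells treated for 72 h at 37 degrees C in phenol-red-free DMEM containing 10% FBS.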
HT1080-NT tox: kills 2HG-producing HT-1080-NT fibrosarcoma cells. Potency, µM (highest dose often 46.1 µM), inactives show top-dose activity, negative = less viability, hits mostly cytotoxic. actives 1.6% (n = 360,000). HT-1080-NT fibrosarcoma viability, CellTiter-Glo ATP luminescence, 48 h;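 note: NT is the 2HG producing partner of a matched IDH1 knockdown line; 0% = DMSO-treated cells and -100% = media-only wells without cells; nearly all actives have a fitted effect of over 55% in size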
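Toxicity toward the 2HG-producing NT line was scored as %Activity, normalised to DMSO and no-cell wells, from CellTiter-Glo luminescence after 48 hours' treatment.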
HT1080 IDH1KD tx: HT-1080 IDH1 knockdown cell toxicity (counter line); HT-1080 IDH1 knockdown viability, ATP luminescence, 48 h; Potency, µM (highest dose often 46.1 µM), inactives show at the highest dose activity, negative = toxicity, most hits filed as cytotoxic; actives 2% (n = 360,000);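 note: 0% = DMSO wells and -100% = cell-free medium wells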
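Cytotoxicity counter-line: IDH1KD HT-1080, 48 h, CellTiter-Glo. Curves classed by r2, magnitude and activity.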
An asterisk follows results filed as active; i = inactive; u = inconclusive; x = no result shown; [ ] = dose if it differs, or a comment. Shown are actives, neighbours in structure and some others; about 6.2% of the full set was active somewhere. Calls come from the whole dose curve; as a rule, active = well fitted curve in the direction sought with a large enough effect; inconclusive = small, poorly fitted or top-dose-only effect, or another doubt; inactive = no such curve, though single readings can be large; an effect the other way counts as inactive or inconclusive. Potency is the fitted concentration of half-maximal effect.

SMILES	ATXN2 expr inh	KB-3-1 cytotox	S2 tox	KB-V1 MDR tox	HT1080-NT tox	HT1080 IDH1KD tx
Cc1cccc(NC(=S)NC2CC3CCCC(C2)N3CC(C)C)c1C (centres undefined)	5%	i	i	21µM*	6%	13%
Nn1cnnc1N/N=C\c1ccc(-c2ccccc2[N+](=O)[O-])o1	0%	7.3µM*	u	2.1µM*	-23%	-24%
CCc1ccccc1NS(=O)(=O)c1ccc2[nH]cc(C(=O)N(CC)Cc3ccccc3)c(=O)c2c1	1%	i	i	u	x	x
CCCN1CNc2c(c(=O)[nH]c(=S)n2CCc2cccc(OC)c2)C1	x	x	x	x	11%	4%
COc1cc([C@@H]2c3cc4c(cc3[C@H](O)[C@H]3COC(=O)[C@@H]23)OCO4)cc(OC)c1OC	u	1.8µM*	x	u	x	x
CCOC(=O)N1CCN(Cc2ccc3c(c2)CN(C(=O)c2ccc(C#CC(C)(C)O)o2)CCO3)CC1	x	x	i	x	x	x
CCCCNC(=O)C1CCN(S(=O)(=O)c2cc(Br)cc3c2N(C(=O)CC)CC3)CC1	-1%	i	i	i	x	x
Cc1ccc(CNc2ccc(S(=O)(=O)N3CCOCC3)cc2[N+](=O)[O-])cc1	-14%	i	i	5.2µM*	0%	-8%
O=C(/C=C/c1cccc(Cl)c1)c1nc2ccccc2[nH]1	u	u	u	i	u	u
FC(F)(F)c1cc(Nc2ccccc2)nc(-c2ccccn2)n1	u	i	i	i	7%	15%
Cc1c(C(=O)Nc2cccc(Cl)c2)oc2ccc(S(=O)(=O)N3CCC4(CC3)OCCO4)cc12	-21%	u	i	4.1µM*	-3%	-2%
Cn1c(N)c(C(C[N+](=O)[O-])c2ccccc2Cl)c(=O)n(C)c1=O (centres undefined)	10%	i	i	i	-3%	11%
COc1ccccc1N1CCN(C(=O)CCn2nc(C)c(S(=O)(=O)N3CCCC3)c2C)CC1	6%	i	i	i	x	x
Cc1ccc(-c2cc(C(=O)N3CCCc4ccccc43)c3ccccc3n2)cc1	2%	u	i	23µM*	-3%	-1%
CC(NC(=O)c1cnn2c1NC(=C1CC1)C=C2C(F)F)c1ccncc1 (centres undefined)	x	u	x	i	x	x
Cc1ccc(S(=O)(=O)c2c(N)n(CCC(C)C)c3nc4ccccc4nc23)cc1	u	u	u	13µM*	u	u
CCOc1ccc(NC(=O)CSc2nnc(-c3ccc(OCC)cc3)o2)cc1	7%	i	i	u	x	x
O=C(Nc1nnc(CC2=CCCCC2)s1)Nc1ccccc1F	13%	i	i	i	-8%	33µM*
Cc1occc1C(=O)O/N=C(\N)c1ccccc1	u	i	i	u	u	u
COc1cccc(Nc2nnc(SCc3nc4ccccc4s3)s2)c1	35%	i	i	u	-13%	-3%
COc1ccccc1N1CCN(C(=O)c2cc(N3C(=O)C4C5CCC(C5)C4C3=O)ccc2Cl)CC1 (centres undefined)	-11%	i	i	4.1µM*	-1%	-1%
CCOC(=O)c1[nH]c(C)c(CCC(=O)Nc2cccc(SC)c2)c1C	-26%	i	i	i	x	x
CC(=O)N(CC(=O)N(C)C)c1ccccc1	-1%	x	i	x	x	x
CCOC(=O)c1c(-c2ccccc2)csc1NC(=O)CSc1nc(N)cc(N)n1	-14%	6.5µM*	i	3.3µM*	6%	-20%
CCc1ccc(-n2nc3cc(C)c(NC(=O)c4cccc5ccccc45)cc3n2)cc1	38%	i	u	u	x	x
SMILES	ATXN2 expr inh	KB-3-1 cytotox	S2 tox	KB-V1 MDR tox	HT1080-NT tox	HT1080 IDH1KD tx
COc1ccccc1/C=N/Nc1cc(C)nc2ccc(C)cc12	27%	i	i	i	1%	-1%
S=C(NCc1ccccc1)C(=S)NCc1ccccc1	14%	i	u	i	1%	0%
Cc1ncc2c(c1CNC(=O)c1cncs1)CCN(C(=O)c1csc(-c3cccs3)n1)C2	x	x	i	x	x	x
CCCNC(=O)c1ccc2c(c1)C1C3CCC(C3)C1C(c1ccccc1)N2 (centres undefined)	-29%	u	i	21µM*	-16%	-22%
COCCN(Cc1cc2cc3c(cc2nc1Cl)OCO3)C(=O)Nc1ccc(F)cc1	-21%	16µM*	i	u	-4%	17%
CC(=O)c1c(C(C)=O)c(C)n(-c2ccc(C)c(NC(=O)c3ccccc3Cl)c2)c1C	-2%	i	i	3.7µM*	0%	-22%
CC(C(=O)O)c1ccc(/C=C2\CCCCC2=O)cc1 (centres undefined)	43%	x	i	x	x	x
Cc1c(/C=N/NC(=O)C(NC(=O)c2ccc3c(c2)OCO3)C(C)C)c2ccccc2n1C (centres undefined)	7%	i	i	18µM*	-8%	-6%
COc1ccc(N2C(=O)NC3CC2(C)Oc2ccc(Cl)cc23)cc1OC (centres undefined)	7%	u	i	u	-3%	-1%
COc1ccccc1CNC(=O)CSc1nc2nc(C)c(Cc3ccccc3C)c(C)n2n1	-35%	u	i	u	x	x
COc1ccc(Nc2nnc(SCC(=O)/C=C3/N(C)c4ccccc4C3(C)C)s2)cc1	u	u	u	2.6µM*	-15%	u
CCCCc1nc2ccccc2c(=O)n1NC(=O)c1c(O)c2c(n(CC(C)C)c1=O)CCCC2	4%	4.6µM*	i	2.6µM*	17%	8%
CCn1c2ccc(C)cc2c2nnc(SCCN3CCOCC3)nc21	-14%	u	i	u	-17%	u
CCOc1ccc(-c2cccc(NS(=O)(=O)c3c(C)cc(C)cc3C)c2)nn1	u	i	u	u	x	x
COc1ccc(NC(=O)Cn2ncc3c2-c2ccccc2OC3)cc1Cl	-6%	u	i	u	x	x
Cc1nc2sccn2c1CN1Cc2ccccc2OC(c2ccccc2F)C1 (centres undefined)	x	x	i	x	x	x
COC(=O)c1sc(NC(=O)c2oc3ccccc3c2C)nc1C	55%	i	i	i	-1%	-2%
COc1ccccc1N1CCN(C(=O)/C=C/c2cccc([N+](=O)[O-])c2)CC1	-12%	i	i	i	-2%	-21%
COc1ccc(NS(=O)(=O)c2ccc(N3CCCCC3)c(N)c2)cc1	x	21µM*	u	u	-19%	-26%
COc1ccc(OC)c(C(C(=O)NCc2ccco2)N(C(=O)Cn2nnc3ccccc32)C2CC2)c1 (centres undefined)	16%	i	i	6.5µM*	-7%	3%
CCOc1ccc(OCC(O)CN2CCc3ccccc3C2)cc1 (centres undefined)	x	i	i	i	0%	-7%
O=S1(=O)c2ccc(Br)cc2N2CC[C@H](C2)N1Cc1ccc(Cl)cc1	-13%	u	i	u	u	7.3µM*
Cc1csc2nc(COC(=O)CNC(=O)c3ccccc3Cl)cc(=O)n12	1%	i	i	i	x	x
